In all, about 5,500 compounds went through this assay and about 2,000 (36%) were called active. Another 18% or so got no clear call; they are omitted. Rule as the data show it: active = normalized growth mostly below about 0.91 (no sharp cut-off); inconclusive = no clear call, values can overlap the other calls; inactive = mostly above about 0.92. This is one part of the list.
Experiment: chemical genetic growth profiling, strain panel (AID 1159580);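 also: tested at 20 µM; growth read once vehicle control cultures reached saturation at 30 °C; 1 = growth at the plate median or of vehicle wells; lower values mean less growth of the strain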
Settings: growth OD

Measured: normalized growth

CCCCCCCCCCCCCC(=O)OC1C(C)C2(O)C(C=C(CO)CC3(O)C(=O)C(C)=CC32)C2C(C)(C)C12OC(C)=O (centres undefined)
inactive: S. cerevisiae deletion strains, locus YJR043C, strain POL32, hits give low values 1.03 | S. cerevisiae deletion strains, locus YJR075W, strain HOC1, hits give low values 1 | S. cerevisiae deletion strains, locus YKL009W, strain mrt4, hits give low values 0.973 | S. cerevisiae deletion strains, locus YKL068W, hits give low values 1.01 | S. cerevisiae deletion strains, locus YKL085W, strain MDH1 (second series), hits give low values 0.966 | S. cerevisiae deletion strains, locus YKL085W, strain MDH1, hits give low values 0.966 | S. cerevisiae deletion strains, locus YKL160W, strain elf1, hits give low values 1 | S. cerevisiae deletion strains, locus YKL190W, strain CNB1, hits give low values 1.02 | S. cerevisiae deletion strains, locus YKR001C, strain vps1, hits give low values 0.981 | S. cerevisiae deletion strains, locus YKR026C, strain gcn3, hits give low values 0.964 | S. cerevisiae deletion strains, locus YKR091W, strain srl3, hits give low values 0.979 | S. cerevisiae deletion strains, locus YLL001W, strain dnm1, hits give low values 0.991 | S. cerevisiae deletion strains, locus YLL026W, hits give low values 0.988 | S. cerevisiae deletion strains, locus YLL041C, strain sdh2, hits give low values 0.984 | S. cerevisiae deletion strains, locus YLR027C, strain aat2, hits give low values 0.992 | S. cerevisiae deletion strains, locus YLR039C, strain RIC1, hits give low values 1.06 | S. cerevisiae deletion strains, locus YLR058C, strain SHM2, hits give low values 0.996 | S. cerevisiae deletion strains, locus YLR102C, strain apc9, hits give low values 0.998 | S. cerevisiae deletion strains, locus YLR221C, strain rsa3, hits give low values 0.972 | S. cerevisiae deletion strains, locus YLR258W, strain gsy2, hits give low values 0.988 | S. cerevisiae deletion strains, locus YLR262C, strain YPT6 (second series), hits give low values 0.993 | S. cerevisiae deletion strains, locus YLR262C, strain YPT6, hits give low values 0.988 | S. cerevisiae deletion strains, locus YLR268W, strain sec22, hits give low values 1.01 | S. cerevisiae deletion strains, locus YLR320W, strain mms22, hits give low values 0.974 | S. cerevisiae deletion strains, locus YLR330W, strain CHS5, hits give low values 0.997 | S. cerevisiae deletion strains, locus YLR342W, strain FKS1 (second series), hits give low values 1.03 | S. cerevisiae deletion strains, locus YLR342W, strain FKS1, hits give low values 0.982 | S. cerevisiae deletion strains, locus YLR357W, strain rsc2, hits give low values 0.954 | S. cerevisiae deletion strains, locus YLR370C, strain arc18, hits give low values 0.988 | S. cerevisiae deletion strains, locus YLR371W, strain rom2, hits give low values 0.994 | S. cerevisiae deletion strains, locus YLR384C, strain iki3, hits give low values 0.99 | S. cerevisiae deletion strains, locus YLR418C, strain cdc73, hits give low values 0.973 | S. cerevisiae deletion strains, locus YML016C, strain PPZ1, hits give low values 1.03 | S. cerevisiae deletion strains, locus YML032C, strain rad52, hits give low values 0.976 | S. cerevisiae deletion strains, locus YML120C, strain ndi1, hits give low values 0.983 | S. cerevisiae deletion strains, locus YML124C, strain tub3, hits give low values 0.998 | S. cerevisiae deletion strains, locus YMR058W, strain fet3, hits give low values 0.983 | S. cerevisiae deletion strains, locus YMR078C, strain ctf18, hits give low values 0.991 | S. cerevisiae deletion strains, locus YMR125W, strain sto1, hits give low values 0.993 | S. cerevisiae deletion strains, locus YMR129W, hits give low values 0.976 | S. cerevisiae deletion strains, locus YMR205C, strain PFK2, hits give low values 0.926 | S. cerevisiae deletion strains, locus YMR223W, strain ubp8, hits give low values 0.971 | S. cerevisiae deletion strains, locus YMR231W, strain pep5, hits give low values 0.986 | S. cerevisiae deletion strains, locus YMR263W, strain SAP30, hits give low values 1 | S. cerevisiae deletion strains, locus YMR307W, strain GAS1, hits give low values 0.922 | S. cerevisiae deletion strains, locus YNL067W, strain RPL9B, hits give low values 1.01 | S. cerevisiae deletion strains, locus YNL071W, strain lat1, hits give low values 0.991 | S. cerevisiae deletion strains, locus YNL128W, strain TEP1, hits give low values 1.01 | S. cerevisiae deletion strains, locus YNL153C, strain GIM3, hits give low values 0.999 | S. cerevisiae deletion strains, locus YNL209W, strain ssb2, hits give low values 0.99 | S. cerevisiae deletion strains, locus YNL233W, strain BNI4, hits give low values 1 | S. cerevisiae deletion strains, locus YNL248C, strain rpa49, hits give low values 0.995 | S. cerevisiae deletion strains, locus YNL250W, strain rad50, hits give low values 0.981 | S. cerevisiae deletion strains, locus YNL271C, strain bni1, hits give low values 1 | S. cerevisiae deletion strains, locus YNL298W, strain CLA4, hits give low values 0.976 | S. cerevisiae deletion strains, locus YNL307C, strain MCK1, hits give low values 0.99 | S. cerevisiae deletion strains, locus YNL322C, strain KRE1 (second series), hits give low values 0.978 | S. cerevisiae deletion strains, locus YNL322C, strain KRE1, hits give low values 0.997 | S. cerevisiae deletion strains, locus YNR049C, strain mso1, hits give low values 0.981 | S. cerevisiae deletion strains, locus YNR052C, strain pop2, hits give low values 0.995 | S. cerevisiae deletion strains, locus YOL006C, strain TOP1, hits give low values 1.03 | S. cerevisiae deletion strains, locus YOL012C, strain htz1 0.932 | S. cerevisiae deletion strains, locus YOL147C, strain pex11, hits give low values 0.99 | S. cerevisiae deletion strains, locus YOR001W, strain rrp6, hits give low values 1.01 | S. cerevisiae deletion strains, locus YOR061W, strain CKA2, hits give low values 1.02 | S. cerevisiae deletion strains, locus YOR069W, strain VPS5, hits give low values 1.02 | S. cerevisiae deletion strains, locus YOR070C, strain gyp1, hits give low values 0.987 | S. cerevisiae deletion strains, locus YOR080W, strain dia2, hits give low values 0.977 | S. cerevisiae deletion strains, locus YOR083W, strain WHI5, hits give low values 1.01 | S. cerevisiae deletion strains, locus YOR106W, strain vam3, hits give low values 0.999 | S. cerevisiae deletion strains, locus YOR136W, strain idh2, hits give low values 0.981 | S. cerevisiae deletion strains, locus YOR144C, strain elg1, hits give low values 1 | S. cerevisiae deletion strains, locus YOR184W, strain ser1, hits give low values 0.979 | S. cerevisiae deletion strains, locus YOR265W, strain rbl2, hits give low values 0.997 | S. cerevisiae deletion strains, locus YOR270C, strain vph1, hits give low values 0.948 | S. cerevisiae deletion strains, locus YOR290C, strain snf2, hits give low values 0.947 | S. cerevisiae deletion strains, locus YOR316C, strain cot1, hits give low values 0.994 | S. cerevisiae deletion strains, locus YPL051W, strain arl3, hits give low values 1.02 | S. cerevisiae deletion strains, locus YPL055C, strain LGE1, hits give low values 1.02 | S. cerevisiae deletion strains, locus YPL078C, strain atp4, hits give low values 0.989 | S. cerevisiae deletion strains, locus YPL106C, strain sse1, hits give low values 0.985 | S. cerevisiae deletion strains, locus YPL240C, strain hsp82, hits give low values 0.961 | S. cerevisiae deletion strains, locus YPL241C, strain CIN2, hits give low values 0.972 | S. cerevisiae deletion strains, locus YPR119W, strain clb2, hits give low values 0.993 | S. cerevisiae deletion strains, locus YPR141C, strain kar3, hits give low values 0.986 | S. cerevisiae deletion strains, locus YPR163C, strain tif3, hits give low values 0.998 | S. cerevisiae deletion strains, locus YPR167C, strain met16, hits give low values 1 | S. cerevisiae deletion strains, strain wtn01, hits give low values 1.01 | S. cerevisiae strains, strain wild type, hits give low values 1.04

From PubChem BioAssay AID1159580 (chemical genetic matrix, 2015)
